Measurements: PubChem BioAssay AID652010 (The Scripps Research Institute Molecular Screening Center, 2013)
Out of some 370,000 compounds screened, about 4,100 (1.1%) were called active.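 The calls were made as follows: active = inhibition above the mean over all tested compounds plus 3 SD (cut at about 3.6% in these data); inactive = the rest.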 The full list was thinned out, with actives kept by preference.

Assay: relief of DAX-1 repression of SF-1 activity – cell-based, luminescence, SF-1 (NR5A1), full-length DAX-1, primary screen (AID 652010);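 also: 0% = DAX-1 cells with DMSO and 100% = cells lacking DAX-1 with DMSO; higher inhibition means more luminescence from relief of DAX-1 repression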
Details: HEK293T StAR-luciferase reporter, SF-1/DAX-1 repression relief; at 6.8 µM; hits give high values

Compound | inhibition
Cc1cc(C)c2c(c1)NP(=S)(c1ccccc1)N2 (stereo not given) | 4.45% (active)
COP(=O)(Sc1ccccc1)C(Cc1ccccc1)NC(=O)OCc1ccccc1 (stereo not given) | -2.01% (inactive)
CC(=O)N1CN2CN(C(C)=O)CC(C(=O)c3ccc(Br)cc3)(C2)C1 | 0.07% (inactive)
C[C@]12CCC3C(CC[C@H]4[C@H](O)[C@H](O)CC[C@]34C)C1CCC2=O (stereo not given in full) | -0.89% (inactive)
Cc1nc2nc(C)c(CCC(=O)N3CCC4(CC3)OCCO4)c(C)n2n1 | 0.57% (inactive)
c1cncc(CNC2=NCCC2)c1 | 0.16% (inactive)
CCOc1cccc(=NC2CCCCC2)c2c(C)[nH]c(C)c12 | -0.76% (inactive)
Cc1c(Oc2cc(NN3CCCCC3)c([N+](=O)[O-])cc2[N+](=O)[O-])cccc1[N+](=O)[O-] | 0.11% (inactive)
COc1ccc2c(c1)NP(=S)(c1ccccc1)N2 (stereo not given) | 6.3% (active)
Cc1ccccc1CCC[C@@H](CC1CCCCC1)CN(C)C(=O)Oc1ccccc1 | -0.86% (inactive)
